From PubChem BioAssay AID449728 (The Scripps Research Institute Molecular Screening Center, 2010)
Out of some 330,000 compounds screened, about 900 (0.27%) were called active. This is one part of a sample in which actives are shown more often than they occur. Values without a mark were called inactive.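 How the source made its calls: active means inhibition above the campaign's mean inhibition across all tested compounds plus 3 SD (cut at about 9.9% in these data); inactive means the rest.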

Test: E. coli V3065 growth inhibition, primary screen, counter-screen for AddAB inhibitor project, absorbance, OD600 (AID 449728);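 further: uninfected addAB+ strain grown without phage in ampicillin broth; 0% = DMSO wells and 100% = ciprofloxacin 0.95 µg/ml wells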
Conditions: 18 h, at 11.9 µM, stronger effect = higher value

| Structure (SMILES) | inhibition |
| --- | --- |
| CSc1cc(C)[nH]c(=O)n1 | -2.18% |
| C#CCSc1nnc(-c2sc3ccccc3c2Cl)o1 | 2.18% |
| OCc1ccc(-c2ccccc2)c(-c2ccccc2)c1 | -4.27% |
| CC1CN(C(=S)Nc2ccccc2F)CC(C)O1 (stereo unspecified) | 0.45% |
| COc1ccccc1NC(=S)N1CCN(c2ccc(F)cc2)CC1 | -1.81% |
| COc1ccc(C)cc1NC(=O)c1[nH]c(C)c(C(C)=O)c1C | -0.41% |
| C=CC1=C(C(=O)O)N2C(=O)[C@@H](NC(=O)/C(=N/OCC(=O)O)c3csc(N)n3)[C@H]2SC1 | 97.6% (active) |
| CCCCOC(=O)CCCc1ccc([N+](=O)[O-])cc1[N+](=O)[O-] | 0.76% |
| COc1ccc(C(=O)/C=C/c2cccnc2)c(OC)c1 | -1.21% |
| COc1cc(C(=O)NC(=S)NCc2ccco2)cc(OC)c1OC | 14.7% (active) |
| CC(C)(C)NC(=O)COC(=O)c1cc(Cl)ccc1[N+](=O)[O-] | 16% (active) |
| CC1CCN(C(=O)Cn2cc(C(=O)c3ccco3)c3ccccc32)CC1 | -0.18% |
| O=S(=O)(Nc1ccc(-n2cnnn2)cc1)c1ccc(Cl)cc1 | 1.06% |
| O=C(COC(=O)c1c(Cl)cccc1Cl)Nc1cccc(S(=O)(=O)NC2=NCCCCC2)c1 | -2.98% |
| Cc1ccc(OC(=O)c2ccccc2C(=O)OCC(F)(F)C(F)F)cc1 | 0.25% |
| CC[C@H]1OC(=O)[C@H](C)[C@@H](O[C@H]2C[C@@](C)(OC)[C@@H](O)[C@H](C)O2)[C@H](C)[C@@H](O[C@@H]2O[C@H](C)C[C@H](N(C)C)[C@H]2O)[C@](C)(O)C[C@@H](C)[C@@H]2N[C@@H](COCCOC)O[C@H]([C@H]2C)[C@]1(C)O | 39.7% (active) |
| Cc1ccc(NC(=O)C(C)OC(=O)Cc2c[nH]c3ccccc23)cc1S(=O)(=O)N1CCOCC1 (stereo unspecified) | -2.87% |
| O=C(CN1CCN(c2ccccn2)CC1)NC1CCCCC1 | 1.09% |
| COC(=O)C1=C(C)N(C)C(=O)NC1c1ccc([N+](=O)[O-])o1 (stereo unspecified) | 0.52% |

| Structure (SMILES) | inhibition |
| --- | --- |
| CCOc1cccc(/C=N/NC(=S)NCCN2CCOCC2)c1O | 0.34% |
| CCCCC(=O)Nc1nnc(S(=O)(=O)N(C)Cc2ccco2)s1 | 1.69% |
| CC(=O)NN1C(=O)c2ccccc2NC1c1ccccc1 (stereo unspecified) | 0.86% |
| O=C(Nc1cccc(O)c1)c1ccc(C(=O)c2ccccc2)o1 | 0.43% |
| CC(=O)N(O)CCCCCNC(=O)CCC(=O)N(O)CCCCCNC(=O)CCC(=O)N(O)CCCCCNC(=O)CCC(=O)O | 25.5% (active) |
| CCCCCCCCCCCC(=O)O | -2.17% |
| CCC1C(=O)NCCN1C(=O)c1ccc2nc(Cc3ccc(OC)cc3)oc2c1 (stereo unspecified) | -0.08% |
| CCOC(=O)c1nnn2c1nc(N1CCN(c3ccccc3)CC1)c1ccccc12 | 1.28% |
| Cc1ccc(/C=C/C(=O)Nc2ccc([N+](=O)[O-])c(NC(=O)/C=C/c3ccc(C)o3)c2)o1 | -5.13% |
| CCOC(=O)c1ccc(NC(=O)CSc2nnc(COc3ccccc3OC)n2C)cc1 | 2.63% |
| O=C(OCC1O[C@@H](OC(=O)c2cc(O)c(O)c(O)c2)[C@@H](OC(=O)c2cc(O)c(O)c(O)c2)[C@@H](OC(=O)c2cc(O)c(O)c(O)c2)[C@@H]1OC(=O)c1cc(O)c(O)c(O)c1)c1cc(O)c(O)c(O)c1 (stereo partly specified) | 23.6% (active) |
| O=[N+]([O-])c1ccc(N=Cc2c(O)ccc3ccccc23)cc1 | 25% (active) |
| CC[C@H](C)[C@@H](C(=O)N1CCNCC1)n1cc([C@@H](N)Cc2ccc(O)cc2)nn1 | -1.2% |
| CCOC(=O)c1c(CC(C)C)csc1/N=C/C1=C(O)CCCC1=O | -1.62% |
| CCN(CC)c1ccc(NC(=O)CN2CCN(c3ccccn3)CC2)cc1 | 10.5% (active) |
| O=C(Nc1ccc(Br)cn1)c1ccc([N+](=O)[O-])o1 | 32.3% (active) |
| CC1CC1C(=O)OCC(=O)c1c(N)n(C)c(=O)n(C)c1=O (stereo unspecified) | -1.26% |
| Oc1c(Br)cccc1/C=N/Nc1c(F)c(F)c(F)c(F)c1F | 0.5% |
| C=CCN(Cc1nc(-c2cc(OC)c3c(c2)OCO3)oc1C)C1CCS(=O)(=O)C1 (stereo unspecified) | -0.09% |

| Structure (SMILES) | inhibition |
| --- | --- |
| CC(C)[C@@H]1COC(c2cccc(C3=N[C@H](C(C)C)CO3)c2)=N1 | -0.25% |
| COc1ccc(S(=O)(=O)N2CCOCC2)cc1NC(=O)CSc1ncnc2ccccc12 | -2.21% |
| COC(=O)c1c(NC(=O)COC(=O)[C@@H](NS(=O)(=O)c2ccccc2)C(C)C)sc2c1CCC2 | -2.57% |
| CS(=O)(=O)N(CC(=O)Nc1ccc(Cl)c(Cl)c1)C1CCCCC1 | 0.42% |
| C/C(N)=C(/C#N)C(=O)COC(=O)C1CCN(C(=O)c2ccc(Cl)cc2)CC1 | -2.66% |
| O=C1CCC(=O)N(O)CCCCCNC(=O)CCC(=O)N(O)CCCCCNC(=O)CCC(=O)N(O)CCCCCN1 | 29.4% (active) |
| CCOc1ccccc1NC(=O)C12CC3CC(C1)CC(c1ccc(C)cc1)(C3)C2 | 26.6% (active) |
| O=C(NCc1cccs1)c1ccc2c(c1)ncn2C1CCCC1 | -2.5% |
| COc1cc(Cl)c(C)cc1NC(=O)COC(=O)c1cc(SC)ccc1Cl | -0.93% |
| CN(Cc1ccco1)S(=O)(=O)c1nnc(NC(=O)c2ccccc2)s1 | 0% |
| O=C(Cc1c(F)cccc1Cl)Nc1ncc([N+](=O)[O-])s1 | 7.15% |
| COC(=O)c1sc(SC)c(S(=O)(=O)C(C)C)c1N/N=C(\C#N)S(=O)(=O)c1ccccn1 | -1.95% |
| CCCCCOc1ccc(CSC2=NCCN2)cc1[N+](=O)[O-] | 0.17% |
| Cc1cc2c(cc1C)[n+](C)cn2CC(O)COCC1CC=CCC1 (stereo unspecified) | -1.13% |
| CCc1ccccc1NC(=O)CN(c1ccc(OC)cc1OC)S(=O)(=O)c1ccccc1[N+](=O)[O-] | -0.37% |
| CC12C(=O)N(n3cnnc3)C(=O)C1C1C=CC2C1 (stereo unspecified) | 1.48% |
| Cc1c(C=O)c2ccccc2n1CC(=O)O | 2.1% |
| O=C(Nc1ccccc1F)C1C2C=CC3(O2)C1C(=O)N(c1cccnc1)C3C(=O)NC1CCCCC1 (stereo unspecified) | -0.09% |
